Only some compounds are listed: those with a hit (about 4% of all), similar ones and a draw of the others.
FBA Mtb inh: inhibits M. tuberculosis FBA enzyme. P9WQA3. purified M. tuberculosis FBA, fluorescence read-out. inhibition, % at 1 µM. 2.3% of 360,000 active. AID 588726; in the data active means inhibition above about 27%
RecA intein inh: blocks M. tuberculosis RecA intein splicing; cell-free RecA intein splicing, fluorescence; inhibition, % (no concentration beside the values); 0.75% of 290,000 active; in the data active means inhibition above about 30%
Rv3671c protease: Rv3671c (M. tuberculosis) protease inhibition; inhibition, % at 5.96 µM; P9WHR9; AID 2606; 0.048% of 320,000 active; in the data active means inhibition above about 38%;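 further: extracellular domain of Rv3671c used as enzyme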
Target sequence (P9WHR9 whole entry, looked up, the tested form may be a part): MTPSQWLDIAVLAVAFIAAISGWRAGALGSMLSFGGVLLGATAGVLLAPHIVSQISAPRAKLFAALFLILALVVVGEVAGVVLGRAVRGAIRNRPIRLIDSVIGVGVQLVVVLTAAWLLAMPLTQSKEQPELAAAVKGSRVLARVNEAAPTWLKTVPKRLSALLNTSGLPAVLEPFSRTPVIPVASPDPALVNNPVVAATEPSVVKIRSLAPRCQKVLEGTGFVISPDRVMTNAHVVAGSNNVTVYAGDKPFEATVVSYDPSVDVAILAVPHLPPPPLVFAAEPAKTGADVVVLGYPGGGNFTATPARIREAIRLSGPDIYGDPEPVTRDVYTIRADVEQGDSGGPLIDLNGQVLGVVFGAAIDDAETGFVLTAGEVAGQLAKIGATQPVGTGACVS
GDH-TPI counter: inhibits GDH-TPI coupling enzymes, artifact for Mtb FBA screen; inhibition, % at 4.8 µM; 1.2% of 360,000 active; GDH-TPI coupled enzyme counterscreen, NADH absorbance; in the data active means inhibition above about 30%
UGM FP inh: inhibitors of M. tuberculosis UDP-galactopyranose mutase; P9WIQ1; purified UGM, fluorescence polarization probe displacement; inhibition, % at 10 µM; 0.06% of 320,000 active; AID 504406; in the data active means inhibition above about 10%, passing the limit was not always enough
Mtb betalactam: beta-lactam sensitization of Mtb H37Rv | inhibition, % at 25 µM | 0.27% of 330,000 active | AID 434955 | M. tuberculosis H37Rv growth with meropenem, percent inhibition; call rule not given here;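 further: growth measured after seven days incubation then overnight dye step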
Large screens that a line does not name were inactive.

Cc1c(Cc2ccccc2)c(=O)oc2c(C)c(OC(C)C(=O)NCC3CCC(C(=O)O)CC3)ccc12 (stereo unspecified)	none
CCCC(=O)Nc1ccc2oc(-c3ccc(OC)c(Br)c3)nc2c1	FBA Mtb inh 125 (no result: RecA intein inh)
CCN(CC)C(=O)c1ccc2nc3ccccc3nc2c1	none
COC(=O)c1ccc(-c2nc3ccccc3[nH]2)cc1	FBA Mtb inh active
CC(C)(C)NC(=O)c1cc2c(ccc3ccccc32)oc1=O	FBA Mtb inh 80
C=C(C)Cn1c2ccc(NC(=O)NCCc3ccccc3)cc2c(=O)n1C	FBA Mtb inh 170.0 (no result: RecA intein inh, Rv3671c protease, UGM FP inh, Mtb betalactam)
COCCNC(=O)C1CCCN(S(=O)(=O)c2c(C)noc2/C=C/c2cccs2)C1 (stereo unspecified)	none
CN(Cc1cccc(Cl)c1Cl)C(=O)CCNC(=O)c1ccco1	none (no result: RecA intein inh)
CCC(CC)C(=O)Oc1c(C(=O)N(C)C)cccc1-c1ccccc1	none (no result: RecA intein inh, Rv3671c protease, UGM FP inh, Mtb betalactam)
COc1ccccc1N=c1oc2cc(O)ccc2cc1C(N)=O	FBA Mtb inh active
O=C(/C=C/c1ccco1)NC(=S)Nc1ccccc1	GDH-TPI counter 40
Cc1cc(OCC(=O)NC(C)C)cc(C)c1Cl	none
Cc1cc(C(C)C)n2c(nc3ccccc32)c1C#N	none (no result: FBA Mtb inh, GDH-TPI counter)
CCN(CC)c1ccc(C(=O)n2cnc3ccccc32)cc1	GDH-TPI counter 39.6 (no result: Mtb betalactam)
O=C(c1cc2cc3ccc(Cl)cc3nc2o1)N1CCC2(CC1)OCCO2	GDH-TPI counter 39.1
Cc1cc(/C=N/NC(=O)c2ccncc2)c(C)n1-c1ccccc1	none (no result: RecA intein inh)
Cc1ccc(/C=N/NC(=O)c2c[nH]c3ccccc23)s1	GDH-TPI counter 48.9
CC1(c2cccc(Br)c2)NC(=O)N(CC(=O)c2ccc3c(c2)OCO3)C1=O (stereo unspecified)	none (no result: RecA intein inh, Rv3671c protease, UGM FP inh, Mtb betalactam)
Cc1cccc(NC(=S)NC(=O)/C=C/c2ccco2)n1	GDH-TPI counter 33
CON(C)S(=O)(=O)NC(=O)C1=C(N2CCCC2)COC1=O	none (no result: RecA intein inh)
COc1cccc2[nH]c3c(N4CCC(C)CC4)ncnc3c12	none
O=C1c2cccc3cc([N+](=O)[O-])cc(c23)C(=O)N1/N=C/c1ccc(O)cc1O	GDH-TPI counter 56
CCCCNC(=O)c1c(C)cc(=O)oc1C	GDH-TPI counter 33
O=c1oc2c(CN3CCOCC3)c(O)c(Cl)cc2c2c1CCCC2	FBA Mtb inh active
COc1ccccc1N=c1oc2cc(O)ccc2cc1C(=O)NCC1CCCO1 (stereo unspecified)	FBA Mtb inh active, Mtb betalactam inconclusive
Cc1nc2ccccc2c2oc(C(=O)NCCCN3CCCC3=O)cc12	none
COc1ccccc1/C=N/NC(=O)c1[nH]c(C)c(C(=O)N/N=C/c2ccccc2OC)c1C	GDH-TPI counter 54
CCCN(CCC)CCCNC(=O)c1cc2cc3ccc(OC)cc3nc2o1	FBA Mtb inh active, GDH-TPI counter 31.6
CCOC(=O)c1ccc(NC(=O)Nc2ccc3c(c2)OCCO3)cc1	none
O=c1cc(-c2cc3ccccc3o2)c2cc(O)ccc2o1	Mtb betalactam inconclusive
Cc1nc2c(C)cccn2c(=O)c1NC(=O)c1ccco1	none
O=C(Nc1cccc2ccccc12)c1ccc2sc([C@@H]3O[C@H](CO)[C@H](O)[C@H](O)[C@H]3O)nc2c1	none (no result: RecA intein inh, Rv3671c protease, UGM FP inh, Mtb betalactam)
NC1CCN(c2c(F)cc3c(=O)c(C(=O)O)cn(C4CC4)c3c2Cl)C1 (stereo unspecified)	GDH-TPI counter 34
C[n+]1ccccc1/C=C/c1c(F)cccc1F	GDH-TPI counter 44.8 (no result: Rv3671c protease)
CC1(C)Cc2c(cnn2-c2ccc(F)cc2)C(NC(=O)c2ccc(=O)oc2)C1 (stereo unspecified)	GDH-TPI counter 40.6
CCOC(=O)c1cc2c(ccc3ccccc32)oc1=O	FBA Mtb inh active
COc1cccc(NC(=O)C(=O)NCCC2CCCCN2S(=O)(=O)c2cccs2)c1 (stereo unspecified)	none (no result: UGM FP inh)
Cc1cccc(NC(=O)CN2C(=O)N/C(=C\c3ccc(N4CCOCC4)cc3)C2=O)c1	GDH-TPI counter 31
Cc1ccc(CCNC(=O)C2CCCN(S(=O)(=O)c3c(C)noc3/C=C/N(C)C)C2)cc1 (stereo unspecified)	GDH-TPI counter 53.1 (no result: RecA intein inh)
Cc1cc(C)c(Nc2cc(S(=O)(=O)O)c(N)c3c2C(=O)c2ccccc2C3=O)c(C)c1	Rv3671c protease 44 (no result: RecA intein inh)
Cc1ccc(/C=C2/SC(=S)N(c3ccc(S(=O)(=O)Nc4nccs4)cc3)C2=O)cc1	GDH-TPI counter 39
O=C(OCC(=O)N1CCN(C(=O)c2ccco2)CC1)c1cncc(Br)c1	none (no result: RecA intein inh)
O=C(NCC(c1cccs1)N1CCOCC1)c1cc2ccccc2oc1=O (stereo unspecified)	none (no result: RecA intein inh)
COc1ccccc1C(=O)NC(=O)COC(=O)c1cnc(C)cn1	none
Cc1cc(=O)oc2c(C)c(OCC(=O)NCCCn3ccnc3)ccc12	none
CC(/C=N/NC(=O)c1cccs1)=C\c1ccco1	none
O=[N+]([O-])c1c(Nc2ccccc2)ccc2nonc12	none
Cc1c(Cl)cccc1NC(=O)CSc1nncn1-c1ccccn1	none
COc1ccccc1N1CCN(C(=O)/C=C/c2c(Cl)nc3ccccn23)CC1	GDH-TPI counter 47.4
CC(Oc1ccccc1)C(=O)N1CCN(c2ccc(N3CCCCC3)nn2)CC1 (stereo unspecified)	none
Cn1cnnc1Sc1ccc(/C=C/C(=O)c2ccc(O)cc2)cc1[N+](=O)[O-]	GDH-TPI counter 37
O=c1nc2s/c(=C\c3ccc(-c4ccccc4[N+](=O)[O-])o3)c(=O)n2nc1-c1ccccc1	RecA intein inh 64.5 (no result: Rv3671c protease, UGM FP inh, Mtb betalactam)
O=C(NCCCN1CCOCC1)C(=O)NCC1OCCN1S(=O)(=O)c1ccc(Cl)cc1 (stereo unspecified)	none (no result: RecA intein inh, Rv3671c protease, UGM FP inh, Mtb betalactam)
Nc1cccc2c3c(oc12)CCCC3	none
CCCn1c(=O)c(C(=O)Nc2ccccc2N)c(O)c2ccccc21	none (no result: RecA intein inh, Rv3671c protease, UGM FP inh, Mtb betalactam)
Cc1ccn2cc(-c3ccc(NC(=O)c4ccco4)cc3)nc2c1	GDH-TPI counter 33.1
O=C(N/N=C/c1ccc[nH]1)c1sc2ccccc2c1Cl	GDH-TPI counter 37.5
O=C1NC(c2ccc(-c3ccccc3[N+](=O)[O-])o2)C(C(=O)c2ccc(F)cc2)C(O)(C(F)(F)F)N1 (stereo unspecified)	RecA intein inh 83
Cc1ccc(C(=O)N/N=C/c2ccc3c(c2)OCO3)o1	GDH-TPI counter 40
CCS(=O)(=O)Nc1ccc(-c2nc3cccnc3s2)cc1	FBA Mtb inh active
Cc1nn(-c2ccc(Cl)cc2)c(Cl)c1/C=N/NC(=O)c1ccc(NS(=O)(=O)c2cccs2)cc1	GDH-TPI counter 32
CCC(c1nc2ccccc2[nH]1)N(CCCn1ccnc1)C(=O)c1ccc(C(F)(F)F)cc1 (stereo unspecified)	none (no result: RecA intein inh, Rv3671c protease, GDH-TPI counter, UGM FP inh, Mtb betalactam)
CC(Oc1ccc2c3c(c(=O)oc2c1)CCC3)C(=O)N[C@@H](Cc1ccccc1)C(=O)O (stereo partly specified)	none (no result: RecA intein inh)
COC(=O)CC(NC(=O)Nc1ccccc1F)c1ccc2c(c1)OCO2 (stereo unspecified)	none
Cc1cccc(Nc2ncc3c(n2)CC(C)CC3=O)c1 (stereo unspecified)	GDH-TPI counter 36
Cc1ccc(CNc2nc(N)c([N+](=O)[O-])c(NCc3ccccc3)n2)cc1	none
